Pf Dd2 inh: inhibitors of Plasmodium falciparum Dd2 growth | hit rate 4.3% among 120,000 | Potency, µM (highest dose often 28.9 µM), for inactives: at the top dose activity, negative = inhibition, most hits filed as inhibitors | AID 1347417 | P. falciparum Dd2 growth, SYBR Green, 72 h; active = well fitted inhibition curve with a large enough effect;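 note: plate controls were DMSO vehicle for no effect and reference drug for full effect; nearly all actives have a fitted effect of over 65% in size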
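Readout: SYBR Green fluorescence, 485 nm excitation, 535 nm emission, after ~16 h lysis at 37C. Before that, Dd2-infected red cells (2.5% hematocrit) grew 72 h with compound, 29 uM top final concentration.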
* hit, by the source's call; i = inactive; [ ] = another dose, or the depositor's remark. Many of the other results were omitted from the sample, so hits are more common in it than they were. Potency is the fitted concentration of half-maximal effect.

SMILES | Pf Dd2 inh
CNC(=O)CCn1ncc2cc(OCc3ccccc3-c3cc(F)ccc3C)ccc21 | 3.16µM*
CCC(=O)N1CCc2cc(CNC(=O)Cc3ccc(F)cc3)ccc21 | 76.1%
CC1(C)[C@H]2CC[C@@H](CNC(=O)c3ccc(F)cc3)[C@@H]1C2 | 11.2µM*
Cc1ccc(Cn2nc(C)c(NC(=O)c3cc(-c4ccc(F)cc4)on3)c2C)cc1 | i
O=C(NCCc1cccnc1)C1CCc2sc(C(=O)N3CCCCC3)cc2C1 (configuration not stated) | -17.4%
Cc1cc(S(=O)(=O)N2C[C@@H](F)C[C@H]2C(=O)N2CCCCC2)ccc1Cl | -4.4%
CC(C)C(=O)N1CCCC2(Cc3ccccc3CN2[S+](=O)([O-])c2ccccc2)C1 (configuration not stated) | -19.1%
Clc1ccccc1CNc1ncnc2c1nc1n2CCCC1 | i
COCCn1c(C)cc(O)c(C(c2ccc(C)cc2)N2CCCCC2)c1=O (configuration not stated) | i
COc1ccc(OCc2cc(C(=O)N3C[C@H]4CC[C@H]3C4)n[nH]2)c(Cl)c1 | -14.8%
Cn1nc(C(=O)N2CCCC(CN3CCCC3)CC2)c2ccccc21 (configuration not stated) | 3.16µM*
Clc1ccc(COCCn2ccnc2-c2cc3n(n2)CCNC3)cc1 | i
CCc1cccc(NC(=O)N2CCC(Oc3ncccc3C(=O)N3CCOCC3)C2)c1 (configuration not stated) | 6.7%
COc1ccc(NC(=O)Cc2c[nH]c3ncc(-c4ccccc4)cc23)cc1 | -20.5%[44.1 µM]
COc1ccc(OCC(=O)N2CCN(CCc3ccncc3)CC2)cc1 | 19.4%
CCCS(=O)(=O)NC[C@H]1C[C@@H]2CCN1C[C@@H]2c1cc(-c2ccccc2Br)nc(C)n1 | i
O=C(Nc1ccc(Cl)c(-c2nc3cc(Cl)ccc3o2)c1)c1cc2ccccc2o1 | 2.1%
COc1cc2c(cc1OC)C(CNC(=O)CC(C)C)N(C(=O)NC(C)C)CC2 (configuration not stated) | i
OCC1CN(C2CCC2)CC12CCN(Cc1cc(F)c(F)c(F)c1)CC2 (configuration not stated) | -11.6%
COc1cc2c(cc1OC)C(CC(=O)O)N(C(=O)Nc1cc(OC)c(OC)c(OC)c1)CC2 (configuration not stated) | i
Cc1ccc(NC(=O)CCc2nc3cccnc3n2-c2ccccc2)cc1 | 12.4%
O=C([C@@H]1Cc2nc[nH]c2CN1Cc1cccc(OC(F)(F)F)c1)N1CCOCC1 | i
CCOCc1nc(C2CCCN2C(=O)Nc2ccccc2F)no1 (configuration not stated) | 22.4%
COc1ccc(-c2nc(C(C)C)nc3c2CCN(C(=O)Nc2ccccc2)CC3)cc1 | 5.01µM*
CC(C)C(=O)N1Cc2ccccc2CC2(CCCCN2Cc2ccccn2)C1 (configuration not stated) | 12.6µM*
SMILES | Pf Dd2 inh
CCc1ccc(-c2nn(CC(=O)Nc3ccccc3)c3c2cnc2ccc(F)cc23)cc1 | 10.4%
Cc1nn(C)c(C)c1CCC(=O)N1CCC(Cc2noc(C3CCOCC3)n2)C1 (configuration not stated) | 5.0%
CC(C)N1C[C@H](O)C[C@H]1c1nnc2n1CCN(C(=O)COc1ccccc1)CC2 | 8.6%
CCn1c2ccccc2c2cc(NC(=O)COc3ccc(C)c(C)c3)ccc21 | 64.8%
Cn1cc(-c2cnc3[nH]cc(CC(=O)Nc4cccc(F)c4)c3c2)cn1 | 6.31µM*
C[C@@H]1CN(C(=O)C2CCS(=O)(=O)CC2)C[C@]1(C)O | 2.1%
CN1CCCCCCN(S(=O)(=O)c2cccc(F)c2)[C@H]2CCC[C@H]2C1=O | 2.51µM*
C=C[C@H]1CN2CC[C@H]1C[C@@H]2CNC(=O)c1ccc2c(c1)OCO2 | -3.9%[44.1 µM]
COc1ccc(-c2nc(C(C)C)nc3c2CCN(C(=O)C2CC2)CC3)cc1 | i
Cc1nc(-c2cccs2)cc([C@H]2CN3CC[C@H]2C[C@@H]3CNC(=O)N2CCOCC2)n1 | i
Cc1cc(=O)[nH]c2nnc(SCc3ccc(Cl)cc3Cl)n12 | 9.4%
Cc1nc(-c2ccco2)cc([C@H]2CN3CC[C@H]2C[C@@H]3CNC(=O)c2cccs2)n1 | 8.91µM*
O=C(NC1CCCCCCC1)c1ccc(Cn2ccn3nc4c(c3c2=O)CCCC4)cc1 | -16.8%
CCC(C)NC(=O)C(NC(=O)c1ccc(C)cc1)C1CCN(C(=O)C(C)C)CC1 (configuration not stated) | -12.0%
COc1ccc(OC)c(-c2cc(-c3cccs3)nc3c(C)noc23)c1 | i
O=C(Cn1c(=O)n(-c2ccccc2)c(=O)c2c3c(sc21)CCCC3)Nc1ccc(F)cc1F | 41.1%
CN1CCN(C(=O)Cc2c[nH]c3ncc(-c4ccc(F)c(Cl)c4)cc23)CC1 | 11.2µM*
COc1cc(OC)cc(C(=O)Nc2cc(-c3nc4cccnc4s3)ccc2C)c1 | -4.1%
Cc1nc(-c2ccc(F)cc2)cc([C@H]2CN3CC[C@H]2C[C@@H]3CNC(=O)c2ccco2)n1 | i
CCCC1c2nccn2CCCN1C(=O)c1ccncc1F (configuration not stated) | -8.6%
Cc1nc(-c2ccco2)cc([C@H]2CN3CC[C@H]2C[C@@H]3CNC2CCOCC2)n1 | 11.2µM*
Cc1noc(C)c1C(=O)N1CCN(c2ccc(C=O)cc2)C(=O)C1 | 44.0%
O=C(Nc1nc2n(n1)C(c1ccc(F)cc1)C=C(c1ccccc1)N2)c1cccc([N+](=O)[O-])c1 (configuration not stated) | 3.16µM*
C[S+](=O)([O-])N1CC2(CCCCN2Cc2ccccn2)Cc2ccccc21 (configuration not stated) | 8.91µM*
O=C(Cc1c[nH]c2ncc(-c3cccnc3)cc12)NCCc1ccccc1 | i
SMILES | Pf Dd2 inh
CC(C)(C)C1CCc2c(sc(NC(=O)c3cc(-c4ccc(F)cc4)on3)c2C#N)C1 (configuration not stated) | 32.7%
Cn1cc(CNC(=O)C[C@@H]2C[C@H]3O[C@H](CNC(=O)Nc4ccc(F)cc4)[C@@H](O)[C@H]3O2)cn1 | 22.5%
CNC(=O)c1ccc(Cn2ccn3nc4c(c3c2=O)CCCC4)cc1 | i
CC1(C)[C@H]2CC[C@@H](CNC(=O)c3ccc(C(F)(F)F)cc3)[C@@H]1C2 | 10µM*
CN1C(=O)CCCCC1C(=O)NCc1cccs1 (configuration not stated) | -13.6%
COC(=O)c1c(NC(=O)c2cccc(OC)c2)sc2c1CCC(C(C)(C)C)C2 (configuration not stated) | -4.4%
Cc1ccc2c(C(=O)O)cc(NC(=O)C3CCC3)cc2n1 | i
CCCCOc1cccc(C(=O)N2CCN(CCc3ccncc3)CC2)c1 | -28.7%
COc1ccccc1-c1cc([C@H]2CN3CC[C@H]2C[C@@H]3COC(=O)Nc2ccccc2)nc(C)n1 | i
O=C(c1cc2ccccc2[nH]1)N1CCc2c(n(Cc3cccnc3)n(-c3ccccc3)c2=O)C1 | 10.5%
COCCC1(NS(C)(=O)=O)CCN(S(=O)(=O)c2ccc(C#N)cc2)CC1 | 0.0%

Source: PubChem BioAssay (National Center for Advancing Translational Sciences (NCATS))
